Compound activity: PubChem BioAssay, National Center for Advancing Translational Sciences (NCATS)
KB-3-1 tox: qHTS assay for MDR1-selective chemotherapeutics: Primary screen using the parental adenocarcinoma cell KB-3-1 | KB-3-1 viability, CellTiter-Glo ATP luminescence, 72 h | Potency, µM (highest dose often 46.1 µM), hits mostly cytotoxic | 1.4% of 400,000 active | AID 1347075, 2019; also: % is scaled to controls: 0 for no effect and ±100 for the full control effect; nearly all actives have a fitted effect of over 60% in size
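Parental KB-3-1 adenocarcinoma cells in phenol-red-free DMEM with 10% FBS were pin-treated with compounds at several concentrations, incubated 72 h at 37 °C, and viability read by CellTiter-Glo luminescence; concentration-effect curves were fitted after normalization.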
HT1080 IDH1KD tx: qHTS for induction of synthetic lethality in tumor cells producing 2HG: qHTS for the HT-1080-IDH1KD cell line | Potency, µM (doses to about 46.1 µM), inactives show at the highest dose activity, negative = toxicity, hits mostly cytotoxic | 2% of 360,000 active | AID 686971, 2013 | HT-1080 IDH1 knockdown viability, ATP luminescence, 48 h;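 also: 0% = DMSO wells and -100% = cell-free medium wells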
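IDH1KD HT-1080 cells, 750/well, RPMI + 5% FBS; compound pinned after 2 h settling; 48 h, 37 °C; CellTiter-Glo luminescence; % activity normalised to DMSO and no-cell wells; curves fitted, classed by r2 and efficacy.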
KB-V1 MDR tox: qHTS assay for MDR1-selective chemotherapeutics: Primary screen using the drug-selected MDR subline cells KB-V1. Potency, µM (series often up to 46.1 µM), most hits filed as cytotoxic. 3.4% of 400,000 active. KB-V1 MDR cells viability, CellTiter-Glo, 72 h; also: % is scaled to controls: 0 for no effect and ±100 for the full control effect; nearly all actives have a fitted effect of over 60% in size
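Cytotoxicity via CellTiter-Glo luminescence after 72 h compound exposure at 37 degrees C. Cells: drug-selected KB-V1 line, DMEM phenol-red free plus 10% FBS. Compounds tested at multiple concentrations; normalized data fitted to concentration-effect curves.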
HT1080NT lethal: qHTS for induction of synthetic lethality in tumor cells producing 2HG: qHTS for the HT-1080-NT fibrosarcoma cell line. HT-1080-NT fibrosarcoma viability, CellTiter-Glo ATP luminescence, 48 h. Potency, µM (titrated, usually from 46.1 µM), without a hit: at the top dose activity, negative = less viability, hits mostly cytotoxic. 1.6% of 360,000 active. AID 686970, 2013;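 also: NT is the 2HG producing partner of a matched IDH1 knockdown line; 0% = DMSO-treated cells and -100% = media-only wells without cells; nearly all actives have a fitted effect of over 55% in size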
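Toxicity toward the 2HG-producing NT line was scored as %Activity, normalised to DMSO and no-cell wells, from CellTiter-Glo luminescence after 48 hours' treatment.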
MCF10A rerep: A quantitative high throughput screen for small molecules that induce DNA re-replication in MCF 10a normal breast cells; MCF 10A DNA re-replication, Hoechst nuclear intensity, 48 h; Potency, µM (highest dose often 46.1 µM), for inactives: at the highest dose activity, positive = re-replication, usual class: activators; 2.9% of 350,000 active; AID 624296, 2012; also: % of control where 0% means no effect; nearly all actives have a fitted effect of over 50% in size
SW480 rereplic: A quantitative high throughput screen for small molecules that induce DNA re-replication in SW480 colon adenocarcinoma cells; SW480 DNA re-replication, Hoechst DNA content imaging, 48 h; Potency, µM (doses to about 46.1 µM), for inactives: at the highest dose re-replication activation, usual class: activators; 1.8% of 340,000 active; AID 624297, 2012; also: % of control where 0% means no effect; nearly all actives have a fitted effect of over 55% in size
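Per well, 250 cells were exposed to pinned compound for 48 hr. Nuclear DNA was visualised with Hoechst (40 min, 37 C) and total object intensity recorded by fluorescence scanning.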
The depositor's hits bear a star; i = inactive; ? = inconclusive; / = no result shown; [ ] = dose if it differs, or a comment. Sampled rows, rich in hits. Any-hit rate of the full collection: about 8%. Calls follow the shape of the dose curve; as a rule, active = well fitted curve in the direction sought with a large enough effect; inconclusive = small, poorly fitted or top-dose-only effect, or another doubt; inactive = no such curve, though single readings can be large; an effect the other way counts as inactive or inconclusive. Potency is read from the fitted curve at half-maximal effect.

SMILES | KB-3-1 tox | HT1080 IDH1KD tx | KB-V1 MDR tox | HT1080NT lethal | MCF10A rerep | SW480 rereplic
CCOc1ccc2[nH]c(=O)c(CN(Cc3cccs3)Cc3nnnn3C(C)(C)C)cc2c1 | i | ? | 20.6µM* | ? | 0.3% | 28.9%
CC(C)C(NC(=O)CSc1ccc(Cl)cc1)C(C)C | i | -0.2% | ? | 7.1% | 25.9µM* | -0.6%
Cc1cccn2c(=O)c(/C=C(\C#N)c3nc4ccccc4s3)c(Oc3ccc(Br)cc3)nc12 | i | / | i | / | / | /
Cc1ccc2nc(-c3cc(NC(=O)/C=C/c4ccccc4)ccc3Cl)oc2c1 | i | / | i | / | / | /
O=C1c2cccc(-c3ccc(C(F)(F)F)cc3)c2C2CC=CCN12 (stereo not given) | i | ? | i | ? | / | /
COC(=O)C1CCCN1C(=O)COc1ccc(Cl)cc1Br (stereo not given) | i | 5.4% | i | 6.0% | -4.5% | -3.6%
CCCn1nc(C(=O)NCC2COc3ccccc3O2)c2ccccc2c1=O (stereo not given) | i | 2.7% | 7.31µM* | -8.6% | 15.3% | -32.3%
Cc1ccc(NC(=O)c2ccc(OCC3CCCO3)cc2)cc1 (stereo not given) | i | 7.3% | 20.6µM* | 2.0% | ? | 3.5%
O=C(OCc1ccccc1)/C(=C/c1cccc2ccccc12)NC(=O)c1ccccc1 | i | 6.8% | i | 5.7% | 1.1% | -5.9%
C[C@@H]1COC(=O)[C@@H](Cc2ccc(F)cc2)C/C=C\C[C@@H](CC(=O)NCCO)C(=O)N1 | i | 6.2% | i | 1.4% | -26.6% | 0.2%
CCOc1ccc(N(CC(=O)Nc2cccc(Br)c2)S(C)(=O)=O)cc1 | i | 3.4% | ? | -0.6% | 4.0% | -5.6%
CNc1nc(NCC2CCCCC2)c2sccc2n1 | i | 23.1µM* | i | 23.1µM* | / | /
c1ccc2c(c1)[nH]c1ccccc12 | i | -1.2% | i | 0.8% | -8.4% | -7.6%
O=S(=O)(N/N=C/c1ccccc1OCc1ccc(Cl)cc1)c1ccccc1 | ? | -12.1% | 16.4µM* | ? | 3.26µM* | ?
O=C(CCN1C(=O)NC2(CCCC2)C1=O)Nc1ccc(Sc2ccc(Br)cc2)cc1 | i | -28.6% | i | -11.9% | / | /
CCN(CC)c1ccc(Nc2cc3n(c(=O)n2)CCc2cc(OC)c(OC)cc2-3)cc1 | i | ? | i | 25.9µM* | ? | ?
COc1cccc2c1OC[C@@H](CO)[C@H]2N(C)C(=O)Nc1ccc(Cl)cc1 | i | ? | 14.6µM* | -8.0% | 15.8% | 4.2%
Cc1ccc(CNC(=O)C2CCC(CNc3nc(=S)[nH]c4ccccc34)CC2)cc1 (stereo not given) | ? | -4.7% | i | -2.7% | 23.1µM* | 13.7%
Cc1ccc(NC(=O)C2CCCN(c3ncnc4onc(C)c34)C2)cc1Cl (stereo not given) | i | / | i | / | / | /
CCCn1c(=O)c2c(C(F)(F)F)cc(-c3ccco3)nc2n(CCC)c1=O | i | -3.7% | i | 3.2% | ? | 1.7%
Cc1ccc2c(/C=C/c3c[nH]c4ccccc34)ccnc2c1C | 16.4µM* | / | 7.31µM* | / | / | /
COc1cccc(CN2CCC2(C)C(=O)Nc2cccc(Oc3ccccc3)c2)c1OC (stereo not given) | i | ? | ? | -28.0% | / | /
O=C(Nc1ccc(Cn2cccn2)cc1)c1ccc(COc2ccc(Br)cc2)cc1 | i | -1.4% | i | 3.7% | 3.4% | -1.7%[9.22 µM]
